From PubChem BioAssay (NCATS)
Unmarked numbers belong to inactive results. Where a call stands in place of a potency, no number is given. For part of these data: Potency and affinity values are given separately. Activity calls are given as the source filed them. The rule behind the calls is not given here. Square brackets hold non-standard residues; d marks the D form. Peptide text beside a SMILES is read from it. * marks the point of attachment. Sta = CC(C)C[C@H](N)[C@@H](O)CC(=O)O; Isovaleryl = CC(C)CC(=O)*

What was measured:
[1] = Ebola virus entry assay, green fluorescence channel
[2] = Ebola virus entry assay, blue channel fluorescence
[3] = Ebola virus entry assay, ratio channel
[4] = Ebola virus entry assay, green channel fluorescence
[5] = Ebola virus entry assay, reporter ratio channel; Channel type: primary
[6] = Ebola virus entry assay, blue channel (ratio component)

Structure (SMILES) | efficacy [1] [%] | outcome [2] | outcome [3] | outcome [4] | outcome [5] | outcome [6] | AC50 [5] | AC50 [3]
O=C(O)Cc1ccc2c(c1)C(=O)c1ccccc1CO2 | 17 | inactive | inactive | inactive | inactive | inactive |  | 
CNC(=O)Oc1ccc2c(c1)[C@]1(C)CCN(C)[C@@H]1N2C | 20.2 | inactive | inactive | inactive | inactive | inactive |  | 
CC1(C)OC(=O)Nc2ccc(Br)cc21 | -21.5 | inactive | inactive | inactive | inactive | inactive |  | 
O=C(O)c1ccc(OCCN2CCCCC2)cc1 | -23.5 | inactive | inactive | inactive | inactive | inactive |  | 
C/C=C(/C(=C/C)c1ccc(OC(C)=O)cc1)c1ccc(OC(C)=O)cc1 | 15.4 | inactive | inactive | inactive | inactive | inactive |  | 
COc1cccc2c1C(=O)c1c(O)c3c(c(O)c1C2=O)C[C@@](O)(C(=O)CO)C[C@@H]3O[C@H]1C[C@H](N)[C@H](O[C@@H]2CCCCO2)[C@H](C)O1 | 15.3 | inactive | inactive | inactive | inactive | inactive |  | 
CNc1c2c(nn1C)CCCC2 | -13.1 | inactive | inactive | inactive | inactive | inactive |  | 
O=C(CCNNC(=O)c1ccncc1)NCc1ccccc1 | -17 | inactive | inactive | inactive | inactive | inactive |  | 
Cc1ncc([N+](=O)[O-])n1C | 20.2 | inactive | inactive | inactive | inactive | inactive |  | 
Cc1cc(C(C)(C)C)c(O)c(C(C)(C)C)c1 | -23 | inactive | inactive | inactive | inactive | inactive |  | 
Cc1c(F)cc2c(=O)c(C(=O)O)cn3c2c1CCC3C (configuration not stated) | 17.9 | inactive | inactive | inactive | inactive | inactive |  | 
C[C@H](CCC(=O)O)[C@H]1CC[C@H]2[C@@H]3C(=O)C[C@@H]4CC(=O)CC[C@]4(C)[C@H]3CC(=O)[C@]12C | -7.14 | inactive | inactive | inactive | inactive | inactive |  | 
CC(=C(CCOC(=O)C(C)C)SSC(CCOC(=O)C(C)C)=C(C)N(C=O)Cc1cnc(C)nc1N)N(C=O)Cc1cnc(C)nc1N | -18 | inactive | inactive | inactive | inactive | inactive |  | 
CN1[C@@H]2CC[C@H]1CC(OC(=O)c1c[nH]c3ccccc13)C2 (some centres not stated) | 45 | inactive | inactive | inactive |  | inactive | 39.8 µM (active) | 
C[C@@H]1CC[C@@]2(OC1)O[C@H]1C[C@H]3[C@@H]4CC[C@H]5C[C@@H](O)CC[C@]5(C)[C@H]4CC(=O)[C@]3(C)[C@H]1[C@@H]2C | 21.9 | inactive | inactive | inactive | inactive | inactive |  | 
CC(=O)CCC(=O)O | 10.9 | inactive | inactive | inactive | inactive | inactive |  | 
CCCCCOc1ccc(C2SC(=O)NC2=O)cc1OCC (configuration not stated) | 24.1 | inactive | inactive | inactive | inactive | inactive |  | 
Nc1ccn([C@H]2CC[C@@H](CO)O2)c(=O)n1 | -13.2 | inactive | inactive | inactive | inactive | inactive |  | 
CC(C)(C)c1nnc(NS(=O)(=O)c2ccc(N)cc2)s1 | -23 | inactive | inactive | inactive | inactive | inactive |  | 

Structure (SMILES) | efficacy [1] [%] | outcome [2] | outcome [3] | outcome [4] | outcome [5] | outcome [6] | AC50 [5] | AC50 [3]
O=C(O)CCC(=O)Nc1ccc(S(=O)(=O)Nc2nccs2)cc1 | -34.8 | inactive | inactive | inactive | inactive | inactive |  | 
CC(O)Cn1cnc2c1c(=O)n(C)c(=O)n2C (configuration not stated) | 6.04 | inactive | inactive | inactive | inactive | inactive |  | 
Cn1cc(C(=O)[C@@H]2CCc3nc[nH]c3C2)c2ccccc21 | 15.9 | inactive | inactive | inactive |  | inactive | 39.8 µM (active) | 
N=C(N)c1ccc(OCCCOc2ccc(C(=N)N)cc2)cc1 | 14.7 | inactive | inactive | inactive | inactive | inactive |  | 
O=C(O)CNC(=O)c1ccccc1I | -12.8 | inactive | inactive | inactive | inactive | inactive |  | 
Cc1ccc(=O)n(-c2ccccc2)c1 | -13.1 | inactive | inactive | inactive | inactive | inactive |  | 
CN(C)C(=O)CNC(=O)Cc1ccccc1 | 16.6 | inactive | inactive | inactive | inactive | inactive |  | 
CCCCCCCCCCCCCCC[C@H](O)[C@@H](N)CO | 25.9 | inactive | inactive | inactive | inactive | inactive |  | 
O=C(O)c1ccc(OCCCOc2ccc(C(=O)O)cc2)cc1 | 11.3 | inactive | inactive | inactive | inactive | inactive |  | 
Oc1cc(O)c2c(c1)O[C@H](c1ccc(O)c(O)c1)[C@H](O)C2 | 34.8 | inactive | inactive | inactive | inactive | inactive |  | 
CC(=O)Oc1ccc(C2(c3ccc(OC(C)=O)cc3)Oc3ccccc3NC2=O)cc1 | -26.7 | inactive | inactive | inactive | inactive | inactive |  | 
C#C[C@]1(O)CC[C@H]2[C@@H]3CCc4cc(OC)ccc4[C@H]3CC[C@@]21C | 19 | inactive |  | inactive |  | inactive | 2.82 µM (active) | 2.82 µM (active)
CCn1cc(C(=O)O)c(=O)c2cc(F)c(N3CCN(C)CC3)cc21 | -16.7 | inactive | inactive | inactive | inactive | inactive |  | 
Cc1c(N(C)C)c(=O)n(-c2ccccc2)n1C | 14.3 | inactive | inactive | inactive | inactive | inactive |  | 
C[C@H]1C[C@H]2[C@@H]3CCC4=CC(=O)C=C[C@]4(C)[C@H]3C(=O)C[C@]2(C)[C@@]1(O)C(=O)CO | -24.9 | inactive | inactive | inactive | inactive | inactive |  | 
CC1(C)CO[C@@H](CC(=O)O)CN1 | -12.4 | inactive | inactive | inactive | inactive | inactive |  | 
Oc1cccc2[nH]ccc12 | 14.5 | inactive | inactive | inactive | inactive | inactive |  | 
FC(F)(F)C(F)(F)C(F)(F)C(F)(F)C(F)(F)C(F)(F)C(F)(F)C(F)(F)Br | -14.2 | inactive | inactive | inactive | inactive | inactive |  | 
Oc1ccc(C(O)CNCCCCCCNCC(O)c2ccc(O)c(O)c2)cc1O (configuration not stated) | 16 | inactive | inactive | inactive |  | inactive | 44.7 µM (active) | 

Structure (SMILES) | efficacy [1] [%] | outcome [2] | outcome [3] | outcome [4] | outcome [5] | outcome [6] | AC50 [5] | AC50 [3]
NC(=O)C1(N2CCCCC2)CCN(CCCC(=O)c2ccc(F)cc2)CC1 | 25.9 | inactive | inactive | inactive | inactive | inactive |  | 
Cc1ccc(O)cc1 | -17.7 | inactive | inactive | inactive | inactive | inactive |  | 
Cc1ccc(/C=N/n2c(-c3ccccc3)csc2=S)cc1 | 32.3 | inactive | inactive | inactive | inactive | inactive |  | 
NS(=O)(=O)c1cc2c(cc1Cl)NC(CSCc1ccccc1)=NS2(=O)=O | 11.6 | inactive | inactive | inactive | inactive | inactive |  | 
O=C(O)c1ccccc1Nc1cc(Cl)ccc1C(=O)O | -12.4 | inactive | inactive | inactive | inactive | inactive |  | 
O=C1c2ccccc2C(=O)C1c1ccccc1 | 13.2 | inactive | inactive | inactive | inactive | inactive |  | 
NCC(=O)O | 13.7 | inactive | inactive | inactive | inactive | inactive |  | 
CCN(CC)CC1CCCCN1CC(=O)N1c2ccccc2C(=O)Nc2cccnc21 (configuration not stated) | 31.3 | inactive | inactive | inactive | inactive | inactive |  | 
COc1cc(C(=S)N2CCOCC2)ccc1O | -16.3 | inactive | inactive | inactive | inactive | inactive |  | 
CC(C)C(=O)OCc1cccc(OC(=O)[C@@H]2N3C(=O)[C@@H](NC(=O)Cc4ccccc4)[C@H]3SC2(C)C)c1 | -28.9 | inactive | inactive | inactive | inactive | inactive |  | 
N[C@@H](Cc1cc(I)c(O)c(I)c1)C(=O)O | 29.5 | inactive | inactive | inactive | inactive | inactive |  | 
NNc1nnc(NN)c2ccccc12 | -13 | inactive | inactive | inactive | inactive | inactive |  | 
C[C@H](N)[C@H](O)c1cccc(O)c1 | -10.3 | inactive | inactive | inactive | inactive | inactive |  | 
CC(C(=O)O)c1ccc(CC2CCCC2=O)cc1 (configuration not stated) | 31.1 | inactive | inactive | inactive | inactive | inactive |  | 
CC(C)CCCC(C)N (configuration not stated) | -16.5 | inactive | inactive | inactive | inactive | inactive |  | 
Cn1c(=O)c2c(ncn2C)n(C)c1=O | -24.5 | inactive | inactive | inactive | inactive | inactive |  | 
O=c1[nH]c2ccccc2c(=O)n1CCCl | -18.7 | inactive | inactive | inactive | inactive | inactive |  | 
CC(C)CC(=O)N[C@H](C(=O)N[C@H](C(=O)N[C@@H](CC(C)C)[C@@H](O)CC(=O)N[C@@H](C)C(=O)N[C@@H](CC(C)C)[C@@H](O)CC(=O)O)C(C)C)C(C)C (Isovaleryl-VV[Sta]A[Sta]-OH) | -12.4 | inactive | inactive | inactive | inactive | inactive |  | 
COc1cc(OC)cc(OC)c1 | -13.9 | inactive | inactive | inactive | inactive | inactive |  | 
